Common to all, as to conditions: mRNA level, 48 h; actives raise or lower the signal
Read-out in experiment [1]: Heat shock 70 kDa protein 1 (HSPA1A), gene 3303
Nature of the experiment: LTEA_HepaRG_HSPA1A: Life Technologies and Expression Analysis (LTEA) Assay for Heat shock 70 kDa protein 1 (HSPA1A) using HepaRG (AID 2283502). The essentials:
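HSPA1A induction in human HepaRG liver cells is measured after 48 h of chemical treatment (100 uM maximum, 0.5% DMSO vehicle). Expression comes from qRT-PCR normalized to endogenous controls.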

Read-out in experiment [2]: Hypoxia-inducible factor 1-alpha (Homo sapiens) (UniProt Q16665)
The experiment in a line: LTEA_HepaRG_HIF1A: Life Technologies and Expression Analysis (LTEA) Assay for Hypoxia-inducible factor 1 (HIF1A) Trancription factor using HepaRG (AID 2283503).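 Note: HIF1A transcript by TaqMan qRT-PCR normalized to ACTB GAPDH and POLR2A.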 In outline:
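HepaRG, 48 h exposure, 8-pt half-log series from 100 uM, 0.5% DMSO vehicle, duplicates. Readout: HIF1A transcript by qRT-PCR (Fluidigm array), housekeeping-normalised. Bidirectional curve fit vs DMSO baseline.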

Read-out in experiment [3]: 3-Hydroxy-3-Methylglutaryl-CoA Synthase 2 (HMGCS2), HMGCS2 (gene 3158)
Nature of the experiment: LTEA_HepaRG_HMGCS2: Life Technologies and Expression Analysis (LTEA) Assay for 3-Hydroxy-3-Methylglutaryl-CoA Synthase 2 (HMGCS2) using HepaRG (AID 2283504). The essentials:
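This steatosis marker was read as HMGCS2 mRNA change in HepaRG cells treated 48 h with up to 100 uM chemical. Normalisation used housekeeping genes; activity in either direction was fitted relative to 0.5% DMSO vehicle.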

Read-out in a further experiment: HGF (gene 3082)
Nature of the experiment: LTEA_HepaRG_HGF: Life Technologies and Expression Analysis (LTEA) Assay for Hepatocyte Growth Facto (HGF) using HepaRG (AID 2283505). The essentials:
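Using HepaRG monolayers kept in 0.5% DMSO, chemicals were tested in duplicate over eight half-log concentrations from 100 uM for 48 h. Endpoint: HGF mRNA change relative to DMSO, normalized to ACTB/GAPDH/POLR2A.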

Read-out in experiment [4]: Insulin Like Growth Factor 1 (IGF1), IGF1 (gene 3479)
The experiment in a line: LTEA_HepaRG_IGF1: Life Technologies and Expression Analysis (LTEA) Assay for Insulin Like Growth Factor 1 (IGF1) using HepaRG (AID 2283506). The essentials: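 Using human HepaRG liver cells, IGF1 transcript induction or suppression is measured 48 h after dosing across eight concentrations capped at 100 uM. Values derive from bidirectional concentration-response fitting with DMSO as baseline.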

Read-out in experiment [5]: Intercellular Adhesion Molecule 1 (ICAM1), ICAM1 (gene 3383)
The experiment in a line: LTEA_HepaRG_ICAM1: Life Technologies and Expression Analysis (LTEA) Assay for Intercellular Adhesion Molecule 1 (ICAM1) using HepaRG (AID 2283507). The essentials: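 Using the human liver line HepaRG, compounds are tested in duplicate over 48 h at concentrations up to 100 uM. Expression is determined by TaqMan qRT-PCR, normalized to endogenous controls, and analysed relative to 0.5% DMSO vehicle.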

Read-out in experiment [6]: Insulin-like growth factor-binding protein 1 (IGFBP1), IGFBP1 (gene 3484)
The experiment in a line: LTEA_HepaRG_IGFBP1: Life Technologies and Expression Analysis (LTEA) Assay for Insulin-like growth factor-binding protein 1 (IGFBP1) using HepaRG (AID 2283508). In outline:
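HepaRG, 48 h, 8 conc. (max 100 uM, half-log), duplicates, 0.5% DMSO. Readout: TaqMan qRT-PCR, ACTB/GAPDH/POLR2A normalisation. Fit: bidirectional vs DMSO.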

Read-out in experiment [7]: Interleukin 6 (IL6), IL6 (gene 3569)
Nature of the experiment: LTEA_HepaRG_IL6: Life Technologies and Expression Analysis (LTEA) Assay for Interleukin 6 (IL6) using HepaRG (AID 2283509). In outline:
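HepaRG, ~100,000 cells/well, 48 h pre-culture; serum-free induction medium; cmpd 8-pt half-log from 100 uM, 0.5% DMSO, duplicate, 48 h. Lysis in RLT, TaqMan qRT-PCR; gain or loss vs DMSO.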

Read-out in experiment [8]: Interleukin 6 Receptor (IL6R), IL6R (gene 3570)
Nature of the experiment: LTEA_HepaRG_IL6R: Life Technologies and Expression Analysis (LTEA) Assay for Interleukin 6 Receptor (IL6R) using HepaRG (AID 2283510). In outline: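 Concentration-response in human liver HepaRG cells: eight concentrations from 100 uM downward by half-logs, 48 h exposure, 0.5% DMSO vehicle. IL6R mRNA change measured by qRT-PCR and fitted in both directions relative to vehicle.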

Read-out in experiment [9]: Potassium channel subfamily K member 1 (KCNK1), KCNK1 (gene 3775)
Nature of the experiment: LTEA_HepaRG_KCNK1: Life Technologies and Expression Analysis (LTEA) Assay for Potassium channel subfamily K member 1 (KCNK1) using HepaRG (AID 2283511). In outline: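 Gain or loss of KCNK1 mRNA is the read-out, quantified by qRT-PCR against three housekeeping genes after 48 h chemical treatment of human HepaRG liver cells. Concentrations ran from 100 uM downward in half-log steps, vehicle 0.5% DMSO.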

Read-out in experiment [10]: Keratin 19 (KRT19), KRT19 (gene 3880)
Nature of the experiment: LTEA_HepaRG_KRT19: Life Technologies and Expression Analysis (LTEA) Assay for Keratin 19 (KRT19) using HepaRG (AID 2283512). The essentials: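 Readout is qRT-PCR of KRT19 mRNA, normalized to ACTB, GAPDH and POLR2A, from HepaRG cells treated 48 h with eight-point half-log dilutions topping at 100 uM. Activity in either direction is scored relative to 0.5% DMSO vehicle.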

Read-out in experiment [11]: JUN Transcription Factor, JUN (gene 3725)
Nature of the experiment: LTEA_HepaRG_JUN: Life Technologies and Expression Analysis (LTEA) Assay for JUN Transcription Factor using HepaRG (AID 2283513). In outline: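 Human HepaRG liver cells receive test chemicals in 0.5% DMSO for 48 h across an eight-point range topping at 100 uM. Expression changes in JUN are scored in both directions against the DMSO vehicle.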

Read-out in experiment [12]: Lipase C (LIPC), LIPC (gene 3990)
Nature of the experiment: LTEA_HepaRG_LIPC: Life Technologies and Expression Analysis (LTEA) Assay for Lipase C (LIPC) using HepaRG (AID 2283514). The essentials:
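Read-out is LIPC transcript level by TaqMan qRT-PCR, normalized to three housekeeping genes, after 48 h chemical treatment of human HepaRG liver cells. Curves span eight concentrations topping at 100 uM; activity in either direction scored relative to 0.5% DMSO.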

Read-out in experiment [13]: Lipoprotein lipase (LPL), LPL (gene 4023)
The experiment in a line: LTEA_HepaRG_LPL: Life Technologies and Expression Analysis (LTEA) Assay for Lipoprotein lipase (LPL) using HepaRG (AID 2283515). In outline:
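Read-out is LPL transcript level by qRT-PCR, normalized to three housekeeping genes and fitted bidirectionally against the DMSO control. Human HepaRG cells received chemicals for 48 h at up to 100 uM.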

Read-out in experiment [14]: MicroRNA 122 (MIR122), gene 406906
The experiment in a line: LTEA_HepaRG_MIR122: Life Technologies and Expression Analysis (LTEA) Assay for MicroRNA 122 (MIR122) using HepaRG (AID 2283516). Note: the transcript read is the microRNA miR-122. In outline:
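HepaRG, 48 h exposure, 8-pt half-log from 100 uM, 0.5% DMSO; TaqMan qRT-PCR; bidirectional fit vs DMSO.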

Read-out in experiment [15]: matrix metalloproteinase-10 (MMP10), MMP10 (gene 4319)
Nature of the experiment: LTEA_HepaRG_MMP10: Life Technologies and Expression Analysis (LTEA) Assay for matrix metalloproteinase-10 (MMP10) using HepaRG (AID 2283517). In outline:
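Gain or loss of MMP10 mRNA is fitted relative to the 0.5% DMSO vehicle. The human hepatic line HepaRG receives a 48-hour serum-free exposure, in duplicate, with a maximum concentration of 100 uM.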

Read-out in the next experiment: MYC, MYC (gene 4609)
Nature of the experiment: LTEA_HepaRG_MYC: Life Technologies and Expression Analysis (LTEA) Assay for MYC using HepaRG (AID 2283518). The essentials:
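Expression changes were scored by TaqMan qRT-PCR with ACTB, GAPDH and POLR2A normalization. Cultures in serum-free induction medium received duplicate 8-point concentration series, highest 100 uM, for 48 h; DMSO (0.5%) served as baseline.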

Read-out in experiment [16]: matrix metalloproteinase-3 (MMP3), MMP3 (gene 4314)
Nature of the experiment: LTEA_HepaRG_MMP3: Life Technologies and Expression Analysis (LTEA) Assay for matrix metalloproteinase-3 (MMP3) using HepaRG (AID 2283519). The essentials: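 HepaRG, human; 48 h dosing, 8 conc. (max 100 uM, half-log), duplicate, 0.5% DMSO. Readout: MMP3 transcript by Fluidigm TaqMan qRT-PCR, ACTB/GAPDH/POLR2A-normalised. Gain or loss fitted vs DMSO.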

Read-out in experiment [17]: Paternally Expressed 10 (PEG10), PEG10 (gene 23089)
The experiment in a line: LTEA_HepaRG_PEG10: Life Technologies and Expression Analysis (LTEA) Assay for Paternally Expressed 10 (PEG10) using HepaRG (AID 2283520).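 For AC50: differentiated HepaRG human liver cells in serum-free induction medium with 0.5% DMSO; PEG10 transcript by qRT-PCR normalised to ACTB GAPDH and POLR2A.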 The essentials: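 Chemicals tested on HepaRG cells for 48 h, highest concentration 100 uM. PEG10 expression assessed by qRT-PCR relative to DMSO control.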

Read-out in experiment [18]: Glutathione S-transferase M3 (GSTM3), GSTM3 (gene 2947)
Nature of the experiment: LTEA_HepaRG_GSTM3: Life Technologies and Expression Analysis (LTEA) Assay for Glutathione S-transferase M3 (GSTM3) using HepaRG (AID 2283501). In outline:
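Expression of GSTM3 is determined by qRT-PCR in human liver HepaRG cells treated 48 h with an 8-point half-log range from 100 uM in 0.5% DMSO.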

What is called AC50 is the midpoint of the concentration-response curve, whichever way the signal moves.

The structures appear in SMILES notation. Calls of active or inactive are those of the source. Rule for the calls: active = hit-call score of the fitted dose curve at least 0.9, where 1 is the maximum; inactive = score below 0.9.

Chain of Hypoxia-inducible factor 1-alpha (Homo sapiens) (Q16665 whole entry, looked up): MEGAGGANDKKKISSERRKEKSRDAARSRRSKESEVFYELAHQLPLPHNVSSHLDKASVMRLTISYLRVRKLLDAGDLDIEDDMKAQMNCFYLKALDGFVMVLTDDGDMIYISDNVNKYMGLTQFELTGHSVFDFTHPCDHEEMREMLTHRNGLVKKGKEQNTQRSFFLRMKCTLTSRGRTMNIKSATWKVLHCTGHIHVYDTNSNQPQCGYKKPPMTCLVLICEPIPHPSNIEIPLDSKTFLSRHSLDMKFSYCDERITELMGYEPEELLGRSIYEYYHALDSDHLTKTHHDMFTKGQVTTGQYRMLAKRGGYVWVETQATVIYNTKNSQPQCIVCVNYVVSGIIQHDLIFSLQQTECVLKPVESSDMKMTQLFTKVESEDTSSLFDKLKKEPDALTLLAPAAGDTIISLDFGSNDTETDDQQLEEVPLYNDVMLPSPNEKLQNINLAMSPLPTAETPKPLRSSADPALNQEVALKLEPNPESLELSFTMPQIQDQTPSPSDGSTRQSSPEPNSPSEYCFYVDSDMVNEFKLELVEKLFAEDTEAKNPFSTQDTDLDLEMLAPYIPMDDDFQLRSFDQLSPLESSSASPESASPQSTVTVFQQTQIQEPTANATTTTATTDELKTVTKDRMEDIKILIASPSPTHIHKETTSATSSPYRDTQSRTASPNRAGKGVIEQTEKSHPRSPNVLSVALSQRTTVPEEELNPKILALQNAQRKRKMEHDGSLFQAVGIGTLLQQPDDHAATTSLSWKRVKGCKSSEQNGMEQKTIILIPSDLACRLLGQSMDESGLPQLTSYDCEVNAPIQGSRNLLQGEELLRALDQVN

Take `CN(C)C(=S)SSC(=S)N(C)C`: the call (in [1]; in experiment [2]; in [3]; in the experiment with HGF (gene 3082); in [4]; in [5]) was inactive. For the same compound, the compound was called inactive in experiment [6], in [7], in experiment [8], in experiment [9], in experiment [10] and in [11]. The outcome in experiment [12] is “inactive”; in experiment [13] it was “inactive”; in experiment [14] it was “inactive”; in experiment [15] it was “inactive”; with MYC, MYC (gene 4609) it was “inactive”; in [16], “inactive”. The call in [17] was inactive.

Turning to `N#CC(CCc1ccc(Cl)cc1)(Cn1cncn1)c1ccccc1` (centres undefined), the compound was classed as inactive in experiment [18], in experiment [8] and in [10]. Further, the AC50 is 79.5 µM (active) in [1]; 73.7 µM (active) in [2]; 67.9 µM (active) in [3]; 93.6 µM (active) with HGF (gene 3082); 50 µM (active) in [4]; 71.6 µM (active) in [5]. The concentration at half-maximal activity (AC50) in experiment [6] was 74.4 µM (active); in [7] it was 80.2 µM (active); in [9], 44.6 µM (active); in experiment [11], 90.3 µM (active); in experiment [12], 65.9 µM (active); in experiment [13], 50 µM (active). In addition, the concentration at half-maximal activity (AC50) was 66 µM (active) in experiment [14]; 74.2 µM (active) in experiment [15]; 65.2 µM (active) with MYC, MYC (gene 4609); 86 µM (active) in experiment [16]; 9.92 µM (active) in [17].

The values are drawn from PubChem BioAssay (EPA / NIEHS).
